{"source": "PubChem BioAssay AID651909", "about": "(Vanderbilt Specialized Chemistry Center, 2012)", "target": "Histone deacetylase 9 (Homo sapiens) (UniProt Q9UKV0)", "sequence (Q9UKV0 whole entry, looked up)": "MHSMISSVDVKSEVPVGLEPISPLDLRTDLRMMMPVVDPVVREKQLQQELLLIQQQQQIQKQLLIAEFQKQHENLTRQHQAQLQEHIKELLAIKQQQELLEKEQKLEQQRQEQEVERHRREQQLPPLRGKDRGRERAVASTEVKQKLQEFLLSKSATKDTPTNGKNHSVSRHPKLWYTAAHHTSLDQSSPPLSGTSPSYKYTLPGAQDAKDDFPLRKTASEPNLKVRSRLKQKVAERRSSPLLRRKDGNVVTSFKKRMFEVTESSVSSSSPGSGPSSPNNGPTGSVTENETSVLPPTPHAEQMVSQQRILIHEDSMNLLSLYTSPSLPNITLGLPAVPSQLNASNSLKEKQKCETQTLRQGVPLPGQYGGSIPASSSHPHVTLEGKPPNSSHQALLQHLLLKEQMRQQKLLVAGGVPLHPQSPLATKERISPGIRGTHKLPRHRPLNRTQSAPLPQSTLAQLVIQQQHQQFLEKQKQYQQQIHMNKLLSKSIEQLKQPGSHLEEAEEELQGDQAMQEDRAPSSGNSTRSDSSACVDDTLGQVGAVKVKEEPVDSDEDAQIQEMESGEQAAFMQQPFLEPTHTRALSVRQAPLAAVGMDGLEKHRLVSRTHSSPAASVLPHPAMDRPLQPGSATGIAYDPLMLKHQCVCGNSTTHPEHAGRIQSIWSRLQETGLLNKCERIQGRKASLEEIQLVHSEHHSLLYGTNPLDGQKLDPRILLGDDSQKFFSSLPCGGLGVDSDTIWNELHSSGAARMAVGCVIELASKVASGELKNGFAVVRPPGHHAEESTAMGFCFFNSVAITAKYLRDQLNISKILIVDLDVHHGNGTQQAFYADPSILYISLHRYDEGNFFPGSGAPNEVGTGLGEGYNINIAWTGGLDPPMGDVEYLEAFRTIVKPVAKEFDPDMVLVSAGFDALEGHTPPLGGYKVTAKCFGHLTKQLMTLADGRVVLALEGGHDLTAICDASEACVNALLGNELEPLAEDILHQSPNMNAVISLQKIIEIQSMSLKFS", "assay": "inhibitors of recombinant human HDAC9 – biochemical, selectivity assay for E-cadherin restoration project, profiling panel (AID 651909)", "note": "Calls of active or inactive are those of the source. No rule for the calls is given here.", "data": [{"smiles": "O=C(NCCCNC(=O)c1ccc[nH]c1=O)c1cc(-c2ccccc2)on1", "values": [{"measurement": "outcome", "result": "inactive"}]}]}
